Data from ChEMBL document CHEMBL4513216, “Probing the Open Global Health Chemical Diversity Library for Multistage-Active Starting Points for Next-Generation Antimalarials” (ACS Infect Dis, 2020).
The campaign covered roughly 68,000 compounds. About 2,700 (4%) showed an effect of 50% or more. The entries come from a sample that favours strong results as a whole.

tested on: Plasmodium berghei; test: Screen against P. berghei liver stage (PbLuc), transformed with Luciferase, at 2uM; assay type: functional, HepG2; settings: tested at 2 uM

Compared with Cc1cccc(-c2noc(CN3CCCC(Cn4cncn4)C3)n2)c1 (stereo unspecified), Cc1ccc(-c2noc(CN3CCCC(Cn4cncn4)C3)n2)cc1 (stereo unspecified) is lower in INHIBITION: 54.85% for the first, -35.33% for the second.

Compared with CCCNC(=O)CN1CCN(Cc2csc(C(C)(C)C)n2)CC1, CCCNC(=O)C1CCN(Cc2csc(C(C)(C)C)n2)CC1 is lower in INHIBITION: 22.1% for the first, -21.58% for the second.

First: CCCNC(=O)C1CCCN(Cc2csc(C(C)(C)C)n2)C1 (stereo unspecified)
Second: CC(C)(C)c1nc(CN2CCCC(Cn3cncn3)C2)cs1 (stereo unspecified)
The INHIBITION of the first is lower: 52.87% for the first, 80.49% for the second.

First: c1cncc(-c2noc(CN3CCCC(Cn4cncn4)C3)n2)c1 (stereo unspecified)
Second: c1cncc(-c2noc(CN3CCOC(Cn4cccn4)C3)n2)c1 (stereo unspecified)
The INHIBITION of the first is lower: -9.22% for the first, -0.12% for the second.

First: Cc1cc(CN2CCCC(Cn3cncn3)C2)no1 (stereo unspecified)
Second: Cc1cc(CN2CCCC(Cn3cncn3)C2)on1 (stereo unspecified)
The INHIBITION of the first is lower: -50.13% for the first, 59.54% for the second.

First: c1ccc(-c2nc(CN3CCCC(Cn4cncn4)C3)cs2)cc1 (stereo unspecified)
Second: CC(C)c1nc(CN2CCCC(Cn3cncn3)C2)cs1 (stereo unspecified)
The INHIBITION of the first is lower: -37.28% for the first, 5.52% for the second.

Going from Cc1ccc(-c2cc(CN3CCCC(Cn4cncn4)C3)on2)cc1 (stereo unspecified) to c1ccc(-c2cc(CN3C[C@H]4CC[C@@H](C3)N(CC3CCC3)C4)on2)cc1, the INHIBITION rises from -23.18% to 34.16%.

Going from c1ccc(-c2nc(CNC3CCc4ncnn4C3)cs2)cc1 (stereo unspecified) to Cn1nc2c(cc1=O)CN(Cc1coc(-c3ccccc3)n1)CC2, the INHIBITION rises from -7.88% to 17.31%.

Going from CCCc1nc(CNCC2CCCN2c2cccnn2)no1 (stereo unspecified) to CN(C)CC1CN(Cc2nc(-c3cccnc3)no2)CCO1 (stereo unspecified), the INHIBITION rises from 19.76% to 52.17%.

Compared with Cc1ccccc1CNc1ccccc1OCC(=O)N1CCOCC1, CNC(=O)CCNC(=O)c1ccccc1N1CCOCC1 is higher in INHIBITION: -64.94% for the first, -23.9% for the second.

Compared with COc1cc(C2c3c(n[nH]c3C)N=C3COC(=O)C32)cc(Br)c1O (stereo unspecified), COc1cc(C(=O)NC(C)C)nc2c(C)cc(F)cc12 is lower in INHIBITION: 37.18% for the first, 35.91% for the second.

First: CC(C)C(=O)N1CCN(Cc2cnn(C)c2)CC2(CC(=O)N(C)C2)C1 (stereo unspecified)
Second: CCN1CC2(CC1=O)CN(Cc1ccccn1)CCN(C(C)=O)C2 (stereo unspecified)
The INHIBITION of the first is lower: -2.69% for the first, 28.2% for the second.

Going from O=C(NC1CC1)N1CCn2c(Cn3cccn3)cnc2C1 to CN(C)C(=O)N1CCn2c(Cn3cccn3)cnc2C1, the INHIBITION falls from 53.08% to 25.4%.

Compared with Cc1ccc(C(=O)N2CCc3ncc(Cn4cccn4)n3CC2)cn1, O=C(c1ccoc1)N1CCc2ncc(Cn3cccn3)n2CC1 is higher in INHIBITION: 16.43% for the first, 50.17% for the second.

Going from O=C(c1cccc(F)c1)N1CCc2ncc(Cn3cccn3)n2CC1 to O=C(NCc1ccccc1)N1CCn2c(Cn3cccn3)cnc2C1, the INHIBITION rises from -39.07% to 6.33%.

Compared with Cc1ncsc1CN1C[C@@H]2COC[C@]2(C(=O)NCc2ccccn2)C1, Cc1cc(NC(=O)NCc2ccccn2)n(C)n1 is higher in INHIBITION: -0.27% for the first, 29.11% for the second.

Going from CC(C(=O)N1CCN(c2ccccc2)CC1)n1cc(Br)cn1 (stereo unspecified) to CC(C(=O)N1CCOCC1)n1cc(Br)cn1 (stereo unspecified), the INHIBITION rises from -34.08% to 15.05%.

First: CN1CCN(c2ccccc2CNC(=O)CSC(F)(F)F)CC1
Second: CCCNC(=O)CCNC(=O)c1ccccc1N1CCOCC1
The INHIBITION of the first is higher: -14.36% for the first, -21.71% for the second.

Compared with CC(C)C(C(=O)N1CCCN(c2cccnn2)CC1)n1cncn1 (stereo unspecified), Cc1nccn1C1CCCN(C(=O)c2ccc3nnc(C)n3c2)C1 (stereo unspecified) is higher in INHIBITION: -0.6% for the first, 6.12% for the second.

First: OCc1c(Cl)ncn1-c1ccc(F)cc1
Second: CS(=O)(=O)c1nccn1Cc1ccc(F)cc1Cl
The INHIBITION of the first is lower: 22.43% for the first, 29.43% for the second.

First: O=C(CCC1CCCC1)N1CCC(c2cc3ncccc3c(O)n2)CC1
Second: O=C(CCNC(=O)c1ccccc1N1CCOCC1)NC1CCCC1
The INHIBITION of the first is lower: 22.39% for the first, 58.76% for the second.

First: CCCn1nccc1C(=O)Nc1nc(C)c(C)s1
Second: Cc1nc(NC(=O)c2c(-n3cnnn3)sc(C)c2C)sc1C
The INHIBITION of the first is lower: -44.44% for the first, 60.67% for the second.

Compared with Cc1sc(-n2cnnn2)c(C(=O)NC(C)C)c1C, CC(C)CNC(=O)c1c(-n2cnnn2)sc2c1CCCC2 is higher in INHIBITION: -21.53% for the first, 15.93% for the second.

First: Cc1nc(NC(=O)c2c(-n3cnnn3)sc3c2CCCC3)sc1C
Second: Cc1nc(NC(=O)c2c(-n3cnnn3)sc3c2CCC3)sc1C
The INHIBITION of the first is higher: 76.25% for the first, 10.71% for the second.

Going from F[C@@H]1CN(CC2CC2)C[C@@H]1OCc1nc2cnccc2[nH]1 to O=C1NC2(CCN(CC3CC3)CC2)CC1c1ccccc1 (stereo unspecified), the INHIBITION falls from 25.94% to 11.18%.

Going from COCCC(=O)N1CCC(C(=O)c2cc(C)cnc2N)CC1 to COCCN1CCN(C(=O)c2ccc(C)cc2F)[C@H]2CS(=O)(=O)C[C@H]21, the INHIBITION falls from 41.56% to 32.26%.

First: c1ccc(Sc2ccc3c(c2)OCO3)c(CNC2=NCCN2)c1
Second: Cc1nc(CNC(=O)NC(C)c2ccc3c(c2)OCCO3)cs1 (stereo unspecified)
The INHIBITION of the first is higher: 33.59% for the first, 21.69% for the second.

Compared with COCC1N(C(=O)c2ccco2)C2CCC1(O)CC2 (stereo unspecified), Cc1ncsc1C(=O)NC1CCN(Cc2cccc3c2OCCO3)CC1 is higher in INHIBITION: 3.88% for the first, 21.83% for the second.

Going from COc1ccc(Br)cc1Cn1nc(C(N)=O)ccc1=O to CCOc1ccc(Br)cc1C1CCCCN1 (stereo unspecified), the INHIBITION rises from -21.09% to -0.44%.

Compared with CCOc1ccc(Cl)cc1C1CCCN1 (stereo unspecified), CCOc1ccc(Br)cc1C1CCCN1 (stereo unspecified) is higher in INHIBITION: -27.75% for the first, 53.55% for the second.

First: COc1cc(NC(=O)NCc2ccccn2)cc(OC)c1
Second: COc1cc(F)cc(NC(=O)NCc2cccc(N(C)C)n2)c1
The INHIBITION of the first is higher: 52.08% for the first, 23.92% for the second.

First: N#Cc1c(F)cccc1NCCCOCC1CCOC1 (stereo unspecified)
Second: O=C(CCc1ncc(-c2ccc(F)cc2)o1)NCCN1CCOCC1
The INHIBITION of the first is higher: -39.57% for the first, -45.79% for the second.

First: C[C@@H]1CN(CC(C)(C)N2CCCCC2)C[C@@]1(O)C1CC1
Second: C[C@@H]1CN(CC(C)(C)N2CCCCC2)CC[C@@]1(O)C1CC1
The INHIBITION of the first is higher: 51.31% for the first, 12.62% for the second.

Going from C[C@@H]1CN(CC(C)(C)N2CCOCC2)C[C@@]1(O)C1CC1 to Cc1cnc(C)c(N2C[C@H]3OC(=O)N(C4CCCC4)[C@H]3C2)n1, the INHIBITION rises from -10.59% to 12.59%.

First: Cc1cc(C(=O)NCC(O)c2ccc(Cl)s2)c(C)o1 (stereo unspecified)
Second: Cc1occc1C(=O)NCC(O)c1ccc(Cl)s1 (stereo unspecified)
The INHIBITION of the first is higher: 57.75% for the first, 43.44% for the second.

Going from Cc1ccc(C(=O)NCC(O)c2ccc(Cl)s2)c(=O)[nH]1 (stereo unspecified) to CC[C@@H](CO)Nc1nccc(-c2c[nH]c3cc(C(=O)OC)ccc23)n1, the INHIBITION rises from 10.05% to 17.01%.

First: O=C1CCC2(CCCN(C(=O)c3ccccn3)CC2)N1 (stereo unspecified)
Second: CS(=O)(=O)N1CCN(C(=O)c2cc(-c3cccs3)cs2)CC1
The INHIBITION of the first is higher: 28.2% for the first, -23.8% for the second.

Going from Cc1cc(NC(=O)CN2CCN(c3nccs3)C(C)C2)no1 (stereo unspecified) to CN(C)CC1CN(Cc2nc(-c3ccccn3)no2)CCO1 (stereo unspecified), the INHIBITION rises from -2.82% to 69.11%.

Going from O=C(NCCN1CCOCC1)NCc1ncc(-c2ccccc2)o1 to Cc1ccc(-c2cnc(CCC(=O)NCCN3CCOCC3)o2)cc1C, the INHIBITION rises from 24.89% to 59.03%.

First: Cc1nc(C2CCCN(C(=O)c3c(C)nn4cccnc34)C2)no1 (stereo unspecified)
Second: CC(C)(C)C(=O)N1CCCC1c1nc(O)cc(-c2ccccn2)n1 (stereo unspecified)
The INHIBITION of the first is higher: -1.02% for the first, -10.16% for the second.

Compared with CCCn1ccnc1CN1CCc2[nH]cnc2C1Cc1ccccc1 (stereo unspecified), c1ccc(-c2noc(CN3CCOC(Cn4cccn4)C3)n2)nc1 (stereo unspecified) is higher in INHIBITION: -76.22% for the first, 23.71% for the second.

Going from Cc1cccc(CN2C[C@@H]3CN(C(=O)c4cnoc4C)C[C@@H]3C2=O)n1 to Cc1cccc(CN2C[C@@H]3CN(C(=O)C4CC=CC4)C[C@@H]3C2=O)n1, the INHIBITION rises from 35.89% to 54.01%.

Compared with Cc1cccc(CN2C[C@@H]3CN(C(=O)NC(C)C)C[C@@H]3C2=O)n1, CCc1noc(C(C)N(C)CC(=O)Nc2c(C)cccc2C)n1 (stereo unspecified) is lower in INHIBITION: 35.34% for the first, 32.81% for the second.

Going from Cn1nc2c(cc1=O)CN(Cc1coc(-c3ccc(F)cc3)n1)CC2 to Cc1ccc(-c2nc(CN3CCc4nn(C)c(=O)cc4C3)co2)cc1, the INHIBITION rises from -21.39% to 62.46%.

Compared with Cn1nc2c(cc1=O)CN(Cc1nc(-c3ccco3)no1)CC2, Cn1nc2c(cc1=O)CN(Cc1nc(-c3ccccn3)no1)CC2 is higher in INHIBITION: -0.05% for the first, 50.75% for the second.

Compared with CCn1nc2c(cc1=O)CN(Cc1nc(-c3ccccn3)no1)CC2, Cc1cnn(CC2CN(Cc3nc(-c4ccccn4)no3)CCO2)c1 (stereo unspecified) is higher in INHIBITION: -27.03% for the first, -5.09% for the second.

First: Cc1cnn(CC2CN(Cc3nc(-c4cccnc4)no3)CCO2)c1 (stereo unspecified)
Second: Cc1cnn(CC2CN(Cc3cccnc3)CCO2)c1 (stereo unspecified)
The INHIBITION of the first is lower: 12.75% for the first, 41.76% for the second.

First: O=C(c1ccno1)N1CCOC[C@H](Oc2ccc(C(F)(F)F)cc2)C1
Second: CN1CCCC(c2cccc(-c3cccc(C(F)(F)F)c3)n2)C1 (stereo unspecified)
The INHIBITION of the first is lower: 28.05% for the first, 38.64% for the second.

Going from O=C(C1CCCC1)N1C[C@@H]2CCN(c3cccnc3)C[C@@H]2C1 to COc1cc(N2C[C@@H]3COC[C@]3(COc3cccnc3)C2)ncn1, the INHIBITION falls from -3.25% to -38.72%.

First: O=C(Cc1ccc(F)cc1)N1CCn2cc(Cn3cccn3)nc2C1
Second: CN1CCCC(c2cccc(-c3cccc(F)c3)n2)C1 (stereo unspecified)
The INHIBITION of the first is lower: -6.3% for the first, 13.88% for the second.

Going from CNc1nc2c(c(C(=O)N3CCCC3)n1)CN(Cc1cc(C)no1)CC2 to CCc1noc(C(C)N(C)CC(=O)Nc2ccc(Br)cc2C)n1 (stereo unspecified), the INHIBITION rises from 10.63% to 53.57%.

First: COc1ccc(Cc2nnc3n2N=C(C(C)(C)C)CS3)cc1
Second: CCc1noc(C(C)N(C)CC(=O)Nc2cccc(C)c2C)n1 (stereo unspecified)
The INHIBITION of the first is lower: -13.89% for the first, 1.73% for the second.

First: CN1CCCC(c2cccc(-c3cccc(Cl)c3)n2)C1 (stereo unspecified)
Second: O=C(CCc1ccccc1Br)NCC(=O)NCc1ccccc1
The INHIBITION of the first is higher: 51.5% for the first, -13.34% for the second.
